PubChem BioAssay
Calls of active or inactive are those of the source. Unless noted, how the calls were made is not given here.

Experiments:
[1] = tested on: Wnt5a (protein binding on small-molecule microarray); assay: Wnt5a binders on small-molecule microarray, primary screen, biophysical, 635/667 nm fluorescence (AID 1142); conditions: 635 nm fluorescence, higher = more signal;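 further: fluorescence read at 667 nm with signal to noise per printed feature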
[2] = cell viability in Huh7 cells, primary screen, cytotoxicity control for HCV replication inhibitor project, CellTiter-Glo luminescence, basal, 48 h (AID 1143); conditions: Huh7 HCV replicon, higher = more signal, called active from +8 up or from −8 down;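 further: Huh7 hepatoma cells carrying a hepatitis C replication reporter with no stimulus; test concentration not given here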
[3] = P. aeruginosa biofilm formation inhibitors, primary screen, PAO1 strain, BacTiter-Glo luminescence, LB-PBS (AID 1144); conditions: 12 h, higher = more signal
[4] = CREB reporter modulators without forskolin, primary screen, cell-based, PC12, CRE-LacZ reporter, unstimulated (AID 1145); conditions: no forskolin, luminescence, 4.5 h, higher = more signal, called active from +8 up or from −8 down
[5] = CREB reporter modulators under forskolin, primary screen, cell-based, PC12, CRE-LacZ reporter, forskolin-stimulated (AID 1146); conditions: luminescence, 4.5 h, higher = more signal, called active from +8 up or from −8 down;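 further: PC12 cells with 6xCRE LacZ reporter stimulated by forskolin 10 µM; beta-galactosidase reporter signal reflecting CREB driven transcription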
[6] = molecular target: Streptavidin (Streptomyces avidinii) (UniProt P22629); assay: streptavidin binders on small-molecule microarray, primary screen, artefact control for SMM compound annotation, biophysical, 635/667 nm fluorescence (AID 1147); conditions: streptavidin binding, higher = more signal;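 further: signal reflects streptavidin binding to arrayed compounds as a control protein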
[7] = small-molecule binders of probe aInhba, primary screen, biochemical, small-molecule microarray, 635/667 nm fluorescence (AID 1148); conditions: higher = more signal;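 further: score merges 667nm spot fluorescence with signal-to-noise for antibody binding to printed compounds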
Torsin-1A (Homo sapiens) [8] = molecular target: Torsin-1A (Homo sapiens) (UniProt O14656); assay: torsin A binders from cell lysate, primary screen, small-molecule microarray, wild-type, 635/667 nm (AID 1149); conditions: COS7 hTOR1A-WT lysate, 635 nm fluorescence, higher = more signal
Torsin-1A (Homo sapiens) [9] = molecular target: Torsin-1A (Homo sapiens) (UniProt O14656); assay: small-molecule binders of mutant TOR1A in lysate, primary screen, cell lysate, small-molecule microarray, COS7 lysate, 635/667 nm fluorescence (AID 1150); conditions: COS7 hTOR1A mutant lysate, 635 nm fluorescence, higher = more signal;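 further: score pools 667 nm emission and signal to noise measuring lysate protein binding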
[10] = tested on: Sonic hedgehog protein (Shh); assay: small-molecule binders of Shh protein, primary screen, biochemical, small-molecule microarray, 635/667 nm fluorescence (AID 1151); conditions: small-molecule microarray binding, 635 nm fluorescence; higher = more signal;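 further: Shh protein binding to compounds spotted on small-molecule microarray slides; score combines spot fluorescence intensity with signal-to-noise across triplicate slides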
[11] = E. coli DRC41 culture turbidity changes, primary screen, E. coli filamentation inducer project, strain DRC41, OD650, 48 h (AID 1152);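 further: E. coli MC1000 strain DRC41 lacking acrAB efflux pump and sulA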; conditions: E. coli DRC41 (acrAB sulA), higher = more signal, called active from +8 up or from −8 down
[12] = small-molecule binders of probe aLefty1, primary screen, biochemical, small-molecule microarray, 635/667 nm fluorescence (AID 1153); conditions: higher = more signal;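 further: score merges spot fluorescence with signal-to-noise ratio from the scanned slide images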
[13] = PSAC antagonists in infected red cells, primary screen, cell-based, P. falciparum Indochina, OD700, 1 h (AID 1154); conditions: P. falciparum Indochina infected RBC osmotic lysis, higher = more signal, called active from +8 up or from −8 down
[14] = PSAC antagonists in infected red cells, primary screen, cell-based, P. falciparum Indochina, OD700, 2 h (AID 1155);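 further: lysis reports solute entry through the parasite surface anion channel PSAC; channel blockers reduce lysis of infected cells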; conditions: P. falciparum Indochina infected erythrocytes, osmotic lysis OD700; higher = more signal, called active from +8 up or from −8 down
[15] = osmotic lysis modulators in infected erythrocytes, primary screen, PSAC antagonist project, cell-based, P. falciparum Indochina, OD700, 3 h (AID 1156); conditions: higher = more signal, called active from +8 up or from −8 down
[16] = PSAC antagonists in infected red cells, primary screen, cell-based, P. falciparum Indochina, OD700, 18 h (AID 1157); conditions: P. falciparum Indochina infected erythrocytes, osmotic lysis OD700, 18 h; higher = more signal, called active from +8 up or from −8 down
[17] = modulators of S6 phosphorylation in cells, primary screen, cell-based, A549, cytoblot, luminescence, serum-stimulated (AID 1158); conditions: A549 phospho-S6 cytoblot, 5 h, higher = more signal;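 further: serum-stimulated A549 lung adenocarcinoma cells; signal is phosphorylated S6 detected by cytoblot immunostaining with HRP secondary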
[18] = molecular target: NADPH oxidase 2 (Homo sapiens) (UniProt P04839); assay: NOX2-dependent H2O2 signal modulators, primary screen, NOX inhibitor project, cell-based, HEK293-NOX2, PMA-stimulated, Amplex Red fluorescence (AID 1159); conditions: 45 min, higher = more signal, called active from +8 up or from −8 down; further: test concentration not given here
[19] = molecular target: NADPH oxidase 4 (Homo sapiens) (UniProt Q9NPH5); assay: NOX4-dependent H2O2 signal modulators, primary screen, NOX inhibitor project, cell-based, HEK293-NOX4, tetracycline-induced, Amplex Red fluorescence (AID 1160); conditions: 45 min, higher = more signal, called active from +8 up or from −8 down
[20] = molecular target: NADPH oxidase 5 (Homo sapiens) (UniProt Q96PH1); assay: NOX5-dependent H2O2 signal modulators, primary screen, NOX inhibitor project, cell-based, HEK293-NOX5, Amplex Red fluorescence (AID 1161); conditions: HEK293-NOX5, ionomycin, 45 min, higher = more signal
Sequence of NADPH oxidase 5 (Homo sapiens) (Q96PH1 whole entry, looked up): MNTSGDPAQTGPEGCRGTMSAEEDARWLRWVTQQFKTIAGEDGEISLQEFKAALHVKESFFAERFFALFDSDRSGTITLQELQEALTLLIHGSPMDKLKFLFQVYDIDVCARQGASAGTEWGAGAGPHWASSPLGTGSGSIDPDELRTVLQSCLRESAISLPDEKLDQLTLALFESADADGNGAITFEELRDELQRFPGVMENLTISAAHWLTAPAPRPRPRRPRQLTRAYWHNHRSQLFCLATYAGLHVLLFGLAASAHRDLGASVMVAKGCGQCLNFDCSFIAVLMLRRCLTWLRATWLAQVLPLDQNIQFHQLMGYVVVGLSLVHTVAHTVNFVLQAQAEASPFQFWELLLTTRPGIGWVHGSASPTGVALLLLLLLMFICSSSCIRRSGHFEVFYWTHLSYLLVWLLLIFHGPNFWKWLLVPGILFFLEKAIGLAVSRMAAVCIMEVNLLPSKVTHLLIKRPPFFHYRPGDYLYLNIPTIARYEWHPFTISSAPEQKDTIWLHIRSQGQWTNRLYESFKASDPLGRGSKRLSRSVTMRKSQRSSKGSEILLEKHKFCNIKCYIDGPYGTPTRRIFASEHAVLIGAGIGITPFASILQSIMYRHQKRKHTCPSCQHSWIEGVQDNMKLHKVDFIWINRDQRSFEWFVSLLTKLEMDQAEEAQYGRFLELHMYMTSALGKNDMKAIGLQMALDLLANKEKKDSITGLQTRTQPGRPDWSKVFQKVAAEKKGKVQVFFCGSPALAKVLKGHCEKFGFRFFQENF

Sequence of NADPH oxidase 2 (Homo sapiens) (P04839 whole entry, looked up): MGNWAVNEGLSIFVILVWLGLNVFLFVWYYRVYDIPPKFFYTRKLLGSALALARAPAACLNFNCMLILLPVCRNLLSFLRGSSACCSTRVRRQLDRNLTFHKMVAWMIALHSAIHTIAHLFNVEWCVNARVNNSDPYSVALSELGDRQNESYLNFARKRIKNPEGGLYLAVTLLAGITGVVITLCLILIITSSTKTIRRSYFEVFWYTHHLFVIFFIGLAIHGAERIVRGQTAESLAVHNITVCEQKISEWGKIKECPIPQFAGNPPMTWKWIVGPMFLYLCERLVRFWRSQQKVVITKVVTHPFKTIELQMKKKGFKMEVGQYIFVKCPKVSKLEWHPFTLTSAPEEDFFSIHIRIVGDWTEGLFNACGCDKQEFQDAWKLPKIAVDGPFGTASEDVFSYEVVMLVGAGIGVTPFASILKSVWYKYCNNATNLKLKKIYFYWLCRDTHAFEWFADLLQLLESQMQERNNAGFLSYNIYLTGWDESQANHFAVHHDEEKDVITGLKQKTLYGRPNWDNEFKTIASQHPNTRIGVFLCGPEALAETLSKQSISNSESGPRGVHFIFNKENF
Sequence of NADPH oxidase 4 (Homo sapiens) (Q9NPH5 whole entry, looked up): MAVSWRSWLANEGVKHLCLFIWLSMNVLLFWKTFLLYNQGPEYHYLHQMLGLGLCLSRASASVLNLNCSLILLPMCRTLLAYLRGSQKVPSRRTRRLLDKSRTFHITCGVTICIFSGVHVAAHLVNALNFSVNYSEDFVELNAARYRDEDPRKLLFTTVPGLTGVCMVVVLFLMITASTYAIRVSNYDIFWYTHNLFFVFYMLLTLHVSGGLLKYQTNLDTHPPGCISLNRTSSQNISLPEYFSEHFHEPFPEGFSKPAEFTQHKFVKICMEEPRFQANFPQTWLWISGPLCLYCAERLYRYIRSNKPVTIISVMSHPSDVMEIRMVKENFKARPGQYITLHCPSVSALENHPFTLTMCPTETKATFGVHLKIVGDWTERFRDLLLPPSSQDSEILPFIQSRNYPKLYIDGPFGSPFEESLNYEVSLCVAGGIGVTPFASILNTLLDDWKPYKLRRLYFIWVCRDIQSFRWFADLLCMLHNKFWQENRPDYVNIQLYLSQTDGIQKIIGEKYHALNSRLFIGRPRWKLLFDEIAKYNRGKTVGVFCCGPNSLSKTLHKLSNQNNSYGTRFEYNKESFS
Sequence of Streptavidin (Streptomyces avidinii) (P22629 whole entry, looked up): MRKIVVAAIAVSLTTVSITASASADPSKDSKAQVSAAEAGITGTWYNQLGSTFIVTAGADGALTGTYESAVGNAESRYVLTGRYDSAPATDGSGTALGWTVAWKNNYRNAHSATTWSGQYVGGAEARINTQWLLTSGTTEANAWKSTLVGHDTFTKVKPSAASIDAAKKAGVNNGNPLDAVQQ
Sequence of Torsin-1A (Homo sapiens) (O14656 whole entry, looked up): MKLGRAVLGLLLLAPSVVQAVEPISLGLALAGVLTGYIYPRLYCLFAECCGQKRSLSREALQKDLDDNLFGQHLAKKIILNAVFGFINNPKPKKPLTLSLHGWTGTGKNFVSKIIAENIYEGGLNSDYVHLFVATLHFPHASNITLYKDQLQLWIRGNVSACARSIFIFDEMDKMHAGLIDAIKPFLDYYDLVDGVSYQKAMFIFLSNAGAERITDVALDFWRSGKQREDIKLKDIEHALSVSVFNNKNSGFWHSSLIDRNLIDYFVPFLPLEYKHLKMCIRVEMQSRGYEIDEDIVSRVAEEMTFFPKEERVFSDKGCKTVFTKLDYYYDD

Row | SMILES | composite z-score [1] | z-score [2] | z-score [3] | z-score [4] | z-score [5] | composite z-score [6] | composite z-score [7] | composite z-score (Torsin-1A (Homo sapiens) [8]) | composite z-score (Torsin-1A (Homo sapiens) [9]) | composite z-score [10] | z-score [11] | composite z-score [12] | z-score [13] | z-score [14] | z-score [15] | z-score [16] | z-score [17] | z-score [18] | z-score [19] | z-score [20]
1 | COC(=O)[C@@]1(Cc2ccc(F)cc2)[C@H]2c3cc(C(=O)N(C)C)n(Cc4cc(F)c(F)c(F)c4)c3C[C@H]2CN1C(=O)c1ccccc1 | 0.283 | -3 (inactive) | 0.459 (inactive) | 1.53 (inactive) | 0.578 (inactive) | 1.25 | 1.08 | -0.272 | 0.193 | -0.176 | -1.42 (inactive) | 0.5 | 4.21 (inactive) | 0.548 (inactive) | 0.365 (inactive) | 1.16 (inactive) | -0.359 | 0.525 (inactive) | 2.18 (inactive) | 1.26
2 | Oc1ccc2cc[n+](Cc3sc4ccccc4c3Cl)cc2c1 | -0.127 | -0.683 (inactive) | -0.521 (inactive) | -0.374 (inactive) | 0.232 (inactive) | 0.361 | -0.12 | -0.648 | 0.11 | 1.53 | -0.669 (inactive) | 0.248 | 1.52 (inactive) | 0.109 (inactive) | 1.52 (inactive) | 0.352 (inactive) | 0.0138 | -0.121 (inactive) | -1.23 (inactive) | -0.1
3 | CN(C)CCCCCCNC(=O)[C@@H]1C[C@@H]2C(=O)N[C@@H](Cc3ccccc3)C(=O)N2[C@@H]1c1ccc(O)cc1 | 0.484 | -0.764 (inactive) | -0.0157 (inactive) | -0.528 (inactive) | -0.167 (inactive) | 0.405 | -0.025 | 0.641 | 1.37 | 2.19 | -0.0959 (inactive) | 0.378 | 1.85 (inactive) | 0.596 (inactive) | 2.42 (inactive) | 0.228 (inactive) | 0.594 | -0.745 (inactive) | 0.262 (inactive) | -0.632
4 | O=C(NCCN1CCOCC1)C1N=C(c2ccc(OCCCO)cc2)N(c2ccccc2)O1 (stereo not given) | 0.889 | 0.213 (inactive) | 1.27 (inactive) | 1.78 (inactive) | 0.552 (inactive) | 0.284 | 0.0219 | 1.86 | 2.3 | 1.42 | 0.759 (inactive) | 0.0709 | 6.99 (inactive) | 0.287 (inactive) | -0.625 (inactive) | 0.399 (inactive) | -0.441 | 1.45 (inactive) | -0.0142 (inactive) | -0.429
5 | O=C(c1ccccc1)N1C(=O)[C@@]2(Cc3ccccc31)N=C(c1ccc(OCCCO)cc1)O[C@H]2c1ccccc1 | 0.54 | -4.44 (inactive) | 0.849 (inactive) | 1.11 (inactive) | 1.28 (inactive) | 0.353 | 0.346 | 0.388 | 1.01 | 1.27 | -0.632 (inactive) | 0.554 | 14.6 (active) | 2.37 (inactive) | 3.04 (inactive) | 1.03 (inactive) | -0.256 | -0.595 (inactive) | -0.0485 (inactive) | -1.74
6 | CN1C=C(C(=O)OCCS(C)(=O)=O)C(C(=O)OCCS(C)(=O)=O)=CC(c2ccc(CO)cc2)=CC1C1CC1 (stereo not given) | 0.0929 | -0.95 (inactive) | 0.706 (inactive) | -0.205 (inactive) | -0.507 (inactive) | -0.0005 | 0.149 | 0.738 | 0.5 | 0.457 | 0.225 (inactive) | -0.147 | 11.3 (active) | 1.46 (inactive) | -0.107 (inactive) | 0.897 (inactive) | 0.116 | -2.88 (inactive) | -1.13 (inactive) | -2.52
7 | CCCCCCc1nc(-c2ccc(OC)nc2)cc2c1[Si](C(C)C)(C(C)C)O[C@H]2c1ccccc1 | 0.323 | -0.295 (inactive) | 0.0731 (inactive) | 0.773 (inactive) | 0.03 (inactive) | 0.111 | 0.136 | 0.0114 | -0.234 | 1.21 | -1.03 (inactive) | -0.0559 | 0.614 (inactive) | 0.139 (inactive) | 0.245 (inactive) | -0.353 (inactive) | -0.168 | 0.0155 (inactive) | -0.95 (inactive) | -1.64
8 | [N-]=[N+]=NCc1ccccc1C[C@]1(C(=O)N2CCCCC2)N=C(c2ccc(OCCCO)cc2)O[C@H]1c1ccccc1N=[N+]=[N-] | 0.0151 | -5.01 (inactive) | -0.799 (inactive) | -0.333 (inactive) | -1.69 (inactive) | 1.46 | 0.127 | 0.333 | 1.03 | -0.27 | -0.365 (inactive) | 0.286 | 30.8 (active) | 26.5 (active) | 3.55 (inactive) | 6.26 (inactive) | 1.9 | -2.45 (inactive) | 0.306 (inactive) | -2.97
